{"source": "PubChem BioAssay (EPA / NIEHS)", "note": "Records with an inconclusive call do not appear. Active and inactive are the calls of the source. The calls were made as follows: active = hit-call score of the fitted dose curve at least 0.9, where 1 is the maximum; inconclusive = response in the unintended direction; inactive = score below 0.9.", "data": [{"read-out": "xenobiotic metabolism (CYP1A2), CYP1A2 (gene 1544)", "assay": "CLD_CYP1A2_48hr: CellzDirect (CLD) Gene Expression Assay for xenobiotic metabolism (CYP1A2) at 48 hours (AID 2283703)", "experimental": "CLD_48hr is a cell-based, multiplexed-readout assay that uses hepatocyte, a human liver primary cell, with measurements taken at 48 hours after chemical dosing in a 96-well plate.CLD_CYP1A2_48hr is one of 16 assay component(s) measured or calculated from the CLD_48hr assay. It is designed to make measurements of mRNA induction, a form of inducible reporter, as detected with chemiluminescence signals by Quantitative Nuclease Protection Assay (qNPA) technology.Data from the assay component CLD_CYP1A2_48hr was analyzed at the endpoint, CLD_CYP1A2_48hr, in the positive analysis fitting direction relative to DMSO as the negative control and baseline of activity. Using a type of inducible reporter, gain-of-signal activity can be used to understand changes in the reporter gene as they relate to the gene CYP1A2. Furthermore, this assay endpoint can be referred to as a primary readout. To generalize the intended target to other relatable targets, this assay endpoint is annotated to the cyp intended target family, where subfamily is xenobiotic metabolism.\nHuman hepatocyte cultures were treated daily for two consecutive days with fresh dosing solutions containing appropriate concentrations of the 320 ToxCast chemicals (chemical identities were blinded to CellzDirect and other ToxCast collaborators), vehicle control (0.2% DMSO), and positive control inducers as summarized in Table 1. Due to the large number of treatment groups and chemicals examined, the ToxCast chemicals were divided into two groups (spanning two independent cultures of hepatocytes from separate donor preparations (Hu778: ToxCast plates 1 and 2; Hu776: ToxCast plates 3 and 4). Each preparation of human hepatocyte cultures was treated with respective vehicle control, medium only control, set of six positive controls/reference chemicals for the five hepatic receptor pathways, and a subset of eight of the ToxCast chemicals (indoxacarb, pyrithiobac-sodium, norflurazon, cyhalofop-butyl, methomyl, thiram, acetochlor, and propiconazole). These replicate data, coupled with internal replicates designed within the blinded ToxCast chemical library, provided additional data to evaluate interindividual differences between hepatocyte preparations and their potential impact on chemical profiles.Cell morphology and integrity were evaluated using phase-contrast microscopy as an indicator of hepatocyte cell health (Tyson & Green, 1987). Cultures for each treatment group (i.e., media, vehicle [0.2% DMSO], positive control inducers [multiple concentrations], and the ToxCast chemicals [multiple concentrations]) were observed and cell morphology was assessed relative to vehicle control cultures at each harvest time point (0, 6, 24, or 48 h). […] Images were evaluated at the conclusion of the study to assess changes in cell integrity and account for the effects of chemical exposure on uncharacteristic changes in concentration-dependent gene expression profiles. The results from these determinations of apparent cytotoxicity were annotated (yes/no) alongside the corresponding qNPA data for reference.At the conclusion of each treatment period, hepatocyte cultures (96-well) were washed with 1 volume of HBSS, lysed by addition of 25 ul ArrayPlate lysis buffer (HTG, Tucson, AZ), and 70 ul/well of Denaturation Oil, denatured by incubation at 95C for 10 min, and frozen at approximately -70C until analysis by nuclease protection assay (qNPA) (Roberts et al., 2007). For qNPA analysis, cell lysates were thawed at 50C for approximately 30 min, qNPA probes were added, and samples were incubated at 95C for 10 min to begin the detection process by denaturing the target RNA, dissociating the duplexes and secondary structure hybridization. At the conclusion of the hybridization period, S1 nuclease reagent was added to each sample to digest all nonprotected nucleotides at 50C for 60-90 min. […]", "values": [{"smiles": "O=C(O)CCCOc1ccc(Cl)cc1Cl", "outcome": "inactive"}, {"smiles": "OCCOc1ccccc1", "outcome": "inactive"}, {"smiles": "C#CCN1C(=O)COc2cc(F)c(N3C(=O)C4=C(CCCC4)C3=O)cc21", "outcome": "inactive"}, {"smiles": "Cc1cc(C)nc(NC(=O)NS(=O)(=O)c2ccccc2C(=O)OC2COC2)n1", "outcome": "inactive"}, {"smiles": "CNC(=O)Oc1ccccc1OC(C)C", "outcome": "inactive"}, {"smiles": "CC(C)(C)C(O)/C(=C\\c1ccc(Cl)cc1Cl)n1cncn1", "note": "(stereo not given)", "AC50": "3.7 µM (active)"}, {"smiles": "CCOC1Oc2ccc(OS(C)(=O)=O)cc2C1(C)C", "note": "(stereo not given)", "outcome": "inactive"}, {"smiles": "COc1cc(OC)nc(NC(=O)NS(=O)(=O)c2cc(NC=O)ccc2C(=O)N(C)C)n1", "outcome": "inactive"}, {"smiles": "O=C(Nc1ccccc1)Nc1cnns1", "AC50": "3.38 µM (active)"}, {"smiles": "C[C@H]1[C@H](c2ccc(Cl)cc2)SC(=O)N1C(=O)NC1CCCCC1", "AC50": "5.38 µM (active)"}, {"smiles": "CNC(=O)Oc1cccc(N=CN(C)C)c1", "outcome": "inactive"}, {"smiles": "CNC(=O)/C=C(\\C)OP(=O)(OC)OC", "outcome": "inactive"}, {"smiles": "CCOCN(C(=O)CCl)c1c(C)cccc1CC", "outcome": "inactive"}, {"smiles": "O=S(=O)(O)C(F)(F)C(F)(F)C(F)(F)C(F)(F)C(F)(F)C(F)(F)C(F)(F)C(F)(F)F", "outcome": "inactive"}, {"smiles": "O=C(NC(=O)c1c(F)cccc1F)Nc1ccc(OC(F)(F)C(F)OC(F)(F)F)c(Cl)c1", "note": "(stereo not given)", "outcome": "inactive"}, {"smiles": "COC(=O)c1ccccc1CS(=O)(=O)NC(=O)Nc1nc(OC)cc(OC)n1", "outcome": "inactive"}, {"smiles": "CN1CSC(=S)N(C)C1", "outcome": "inactive"}, {"smiles": "CNC(=O)CSP(=S)(OC)OC", "outcome": "inactive"}, {"smiles": "[2H]C1([2H])[n+]2ccccc2-c2cccc[n+]2C1([2H])[2H]", "outcome": "inactive"}, {"smiles": "CCOc1nc(NC)nc(NC(=O)NS(=O)(=O)c2ccccc2C(=O)OC)n1", "AC50": "14.3 µM (active)"}, {"smiles": "CC(C)OC(=O)Nc1cccc(Cl)c1", "AC50": "2.46 µM (active)"}, {"smiles": "COP(=O)(OC)OC=C(Cl)Cl", "outcome": "inactive"}, {"smiles": "COP(=S)(OC)Oc1ccc([N+](=O)[O-])cc1", "AC50": "5.33 µM (active)"}, {"smiles": "CCC(C)(C)C(=O)OC1=C(c2ccc(Cl)cc2Cl)C(=O)OC12CCCCC2", "AC50": "20 µM (active)"}, {"smiles": "CC1(C)C(C=C(Cl)Cl)C1C(=O)OC(C#N)c1ccc(F)c(Oc2ccccc2)c1", "note": "(stereo not given)", "outcome": "inactive"}, {"smiles": "CCN(CC)C(=O)SCc1ccc(Cl)cc1", "outcome": "inactive"}, {"smiles": "COC(=O)c1ccccc1S(=O)(=O)NC(=O)N(C)c1nc(C)nc(OC)n1", "outcome": "inactive"}, {"smiles": "N#Cc1c(Cl)c(Cl)c(Cl)c(C#N)c1Cl", "outcome": "inactive"}, {"smiles": "O=[N+]([O-])c1c(Cl)c(Cl)c(Cl)c(Cl)c1Cl", "AC50": "3.86 µM (active)"}, {"smiles": "CCCN(CCOc1c(Cl)cc(Cl)cc1Cl)C(=O)n1ccnc1", "AC50": "0.178 µM (active)"}, {"smiles": "CC1(c2ccc(Oc3ccccc3)cc2)OC(=O)N(Nc2ccccc2)C1=O", "note": "(stereo not given)", "AC50": "0.661 µM (active)"}, {"smiles": "COP(=S)(OC)Oc1ccc(SC)c(C)c1", "AC50": "6.69 µM (active)"}, {"smiles": "CCC(C)Nc1c([N+](=O)[O-])cc(C(C)(C)C)cc1[N+](=O)[O-]", "note": "(stereo not given)", "AC50": "5.38 µM (active)"}, {"smiles": "CC(C)(C)C(O)C(Oc1ccc(Cl)cc1)n1cncn1", "note": "(stereo not given)", "AC50": "5.29 µM (active)"}, {"smiles": "COc1nn(CSP(=S)(OC)OC)c(=O)s1", "AC50": "3.97 µM (active)"}, {"smiles": "CCCN(CCC)c1c([N+](=O)[O-])cc(C(F)(F)F)cc1[N+](=O)[O-]", "AC50": "9.22 µM (active)"}, {"smiles": "Oc1cc(Cl)ccc1Oc1ccc(Cl)cc1Cl", "outcome": "inactive"}, {"smiles": "CC(C)N(C(=O)COc1nnc(C(F)(F)F)s1)c1ccc(F)cc1", "outcome": "inactive"}, {"smiles": "O=C(O)COc1ccc(Cl)cc1Cl", "outcome": "inactive"}, {"smiles": "O=C(O)C(F)(F)C(F)(F)C(F)(F)C(F)(F)C(F)(F)C(F)(F)C(F)(F)F", "outcome": "inactive"}]}]}
